Molecules are shown by their SMILES. Results filed as inconclusive are left out. Values without a mark were called inactive. Activity calls are given as the source filed them. Calls come from the whole dose curve; as a rule, active = well fitted inhibition curve with a large enough effect; inconclusive = small, poorly fitted or top-dose-only effect; inactive = flat fitted curve, though single readings scatter.

40 compounds from PubChem BioAssay (NCATS) can be followed below.
Potency is the fitted concentration of half-maximal effect.

In the assay the target is Tyrosine-protein phosphatase non-receptor type substrate 1 (Homo sapiens) + Leukocyte surface antigen CD47 (Homo sapiens) (UniProt P78324+Q08722). In words: CD47-SIRPalpha protein protein interaction - Alpha assay qHTS validation (AID 1347059).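 Note: bead proximity luminescence from CD47 binding SIRPalpha after compound preincubation with SIRPalpha.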 As to conditions: AlphaScreen CD47-His/biotin-SIRPalpha binding, LOPAC; series mostly up to 38.3 µM; activity change, negative = inhibition: at the top concentration. The source says: SIRPalpha is a myeloid cell expressed immunomodulatory receptor that binds the tumor expressed immune checkpoint CD47. Therapeutic disruption of this interaction leads to immune-mediated tumor rejection. This assay was used to quantitate CD47-SIRPalpha binding biochemically and evaluate chemical libraries for novel CD47-SIRPalpha inhibitors. To recapitulate the biological interaction of CD47 and SIRPalpha, we designed expression constructs to produce their recombinant, soluble, extracellular interaction domains. CD47 was produced with an N-terminal 6His tag. SIRPalpha was produced with an N-terminal Avi-Tag for site-specific biotin incorporation. The CD47-SIRPalpha interaction was measured by AlphaScreen using affinity tag linked reagents (Ni-NTA acceptor bead and streptavidin donor bead). SIRPalpha without biotin incorporation was used as a positive control inhibitor.
Chain of Tyrosine-protein phosphatase non-receptor type substrate 1 (Homo sapiens) + Leukocyte surface antigen CD47 (Homo sapiens) (P78324 whole entry, looked up): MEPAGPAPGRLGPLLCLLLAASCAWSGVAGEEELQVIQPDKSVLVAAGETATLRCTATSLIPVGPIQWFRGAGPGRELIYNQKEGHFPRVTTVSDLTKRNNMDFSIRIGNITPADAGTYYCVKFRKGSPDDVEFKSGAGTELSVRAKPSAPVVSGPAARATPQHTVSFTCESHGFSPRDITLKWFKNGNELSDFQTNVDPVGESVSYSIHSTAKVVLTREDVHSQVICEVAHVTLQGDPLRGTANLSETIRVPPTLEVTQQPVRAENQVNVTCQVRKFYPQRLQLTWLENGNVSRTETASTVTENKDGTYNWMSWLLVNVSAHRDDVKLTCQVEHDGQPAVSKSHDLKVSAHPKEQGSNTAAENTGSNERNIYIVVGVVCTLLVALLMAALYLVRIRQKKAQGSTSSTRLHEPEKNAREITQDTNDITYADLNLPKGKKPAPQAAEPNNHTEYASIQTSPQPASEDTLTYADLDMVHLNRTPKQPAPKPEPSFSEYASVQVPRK
Chain of Tyrosine-protein phosphatase non-receptor type substrate 1 (Homo sapiens) + Leukocyte surface antigen CD47 (Homo sapiens) (Q08722 whole entry, looked up): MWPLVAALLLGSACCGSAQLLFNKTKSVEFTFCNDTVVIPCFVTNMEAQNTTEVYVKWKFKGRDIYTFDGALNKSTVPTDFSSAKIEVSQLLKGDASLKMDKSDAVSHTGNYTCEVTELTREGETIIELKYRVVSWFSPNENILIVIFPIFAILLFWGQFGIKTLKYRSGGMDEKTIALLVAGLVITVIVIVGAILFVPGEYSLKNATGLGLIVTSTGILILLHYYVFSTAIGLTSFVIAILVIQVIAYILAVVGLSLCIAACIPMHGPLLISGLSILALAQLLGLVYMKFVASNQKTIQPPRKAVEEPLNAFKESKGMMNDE
PROTOCOL TABLE (as described by Miller, T. et al. 2019)
SEQUENCE No. (e.g., 1, 2, 3, etc.); […] (e.g., Cells, Incubation, Reagent, etc.); VALUE and DESCRIPTION.
1a. Reagent. 2 uL SIRPalpha-biotin (25 nM) added to respective wells in Assay buffer; white/solid bottom high base, med bind 1536-well plates (Greiner 789075)
1b. Reagent. 2 uL Assay buffer negative control for background fluorescence
2. Reagent. 23 nL library compounds (7-pt, 1:4 intraplate titration series) or DMSO control transferred by Pin Tool
3. Centrifuge. Centrifuge plate for 30 s at 1000 RPM
4. Incubation.#Incubate reagents at room temperature for 30 min, protected from light
5. Reagent. 2 uL CD47-His (12.5 nM) in Assay buffer
6. Centrifuge. Centrifuge plate for 30 s at 1000 RPM
7. Incubation.#Incubate reagents at room temperature for 30 min, protected from light
8. Reagent. 1 uL Ni-NTA beads (10 ug/mL) added to respective wells
9. Reagent. 1 uL SAV beads (10 ug/mL) added to respective wells
10. Centrifuge. Centrifuge plate for 30 s at 1000 RPM
11. Incubation. Incubate reagents at room temperature for 30 min, protected from light
12. Detector. Measure AlphaScree n on EnVision (1536A1 aperture)
Where possible, perform Donor bead dilution and addition away from direct sunlight or with bright overhead lights turned off (<100 lux, similar to hallway lighting). Lighting should still be bright enough to allow accurate pipetting.
1. Assay buffer composition.#Phosphate buffered saline (PBS; 10 mM Phosphate, 137 mM NaCl, and 2.7 mM KCl; pH 7.4), 0.05% IGEPAL CA-630
2. 23nL of […] library compounds (7 plates) or DMSO vehicle control transferred to 9 Greiner white/solid bottom high base, TC plates in 7 interplate 1:5 titrations (see Yasgar, A. et al. 2008) with Pintool. Two of the 9 plates are DMSO-only in compound field at beginning and end of compound library-treated plates.
12. Aperture = 1536 plate HTS AlphaScreen; plate-detector distance = 0; Total measurement time = 240; Ex. time = 80 ms (33%); Afterglow CT1 corr. factor = 0; Glow CT2 corr. factor = 0; Bleach CT3 corr. factor = 0; Ref. signal= 417733; Ref. AD gain = 2
Turning to `NC1CCN(O)C1=O` (stereo not given), the “activity change, negative = inhibition” value was -0.394%.

Regarding `CC(N)(C(=O)O)c1ccc(C(=O)O)cc1` (stereo not given), the “activity change, negative = inhibition” value is 1.89%.

For `COc1ccc2c(c1)c(CC(=O)O)c(C)n2C(=O)c1ccccc1`, the “activity change, negative = inhibition” value was 1.61%.

As for `CCCc1c(-c2ccc(O)cc2)nn(-c2ccc(O)cc2)c1-c1ccc(O)cc1`, the “activity change, negative = inhibition” value is -11.4%.

Regarding `C[C@H]1CC2C3CCC4=CC(=O)C=C[C@]4(C)[C@@]3(Cl)[C@@H](O)C[C@]2(C)[C@@]1(O)C(=O)CO` (stereo not given in full), the “activity change, negative = inhibition” value was 1.43%.

As for `c1ccc2nc(C3=NCCN3)ccc2c1`, the “activity change, negative = inhibition” value was 0.379%.

Take `CC(C)Cn1c(=O)n(C)c(=O)c2[nH]cnc21`: the “activity change, negative = inhibition” value was -3.13%.

On to `O=C(O)/C=C/c1cnc[nH]1`, for which the “activity change, negative = inhibition” value is 0.453%.

Turning to `O=c1[nH]ccc2c(O)cccc12`, the “activity change, negative = inhibition” value was 2.66%.

For the compound `CCCCCCCCCCCCCCC[C@H](O)[C@H](N)CO`, the “activity change, negative = inhibition” value was 19.5%.

Consider `CCCCCC[C@@H]([C@@H](C)O)n1cnc2c(N)ncnc21`, for which the “activity change, negative = inhibition” value is 2.23%.

On to `NC(N)=NC(N)=Nc1cccc(Cl)c1`, for which the “activity change, negative = inhibition” value is 1.46%.

Take `CC(C)(C)c1cc(/C=C(\C#N)C(N)=S)cc(C(C)(C)C)c1O`: the “activity change, negative = inhibition” value is -26.8%.

Take `CNCCNS(=O)(=O)c1cccc2cnccc12`: the “activity change, negative = inhibition” value is 1.2%.

With `CC[n+]1c(/C=C/C=C2/N(C)c3ccccc3C2(C)C)sc2ccccc21`, the Potency is 7.36 µM (active).

Consider `CCc1ccc2c(-c3cccc(Cl)c3)nc(=O)n(CC)c2n1`, for which the “activity change, negative = inhibition” value is 2.67%.

For the compound `O=C(O)/C=C/c1ccc(O)c(O)c1`, the “activity change, negative = inhibition” value was 1.26%.

Turning to `C=C1C[C@@]23CC[C@H]4[C@@](C)(CCC[C@@]4(C)C(=O)O)[C@@H]2CC[C@]1(O)C3`, the “activity change, negative = inhibition” value is 0.703%.

For the compound `O=C(O)c1ccccc1Nc1cccc(OCc2ccc3ccccc3n2)c1`, the “activity change, negative = inhibition” value is -0.75%.

In the case of `N#Cc1cc2nc(O)c(O)nc2cc1[N+](=O)[O-]`, the “activity change, negative = inhibition” value was -0.261%.

Take `O=c1oc(Cl)c(Cl)c2ccccc12`: the “activity change, negative = inhibition” value was 2.35%.

Consider `c1ccc(C(NCCNC(c2ccccc2)c2ccccc2)c2ccccc2)cc1`, for which the “activity change, negative = inhibition” value is 41.7%.

Consider `Nc1ncnc2c1nc(Br)n2C1OC2COP(=O)(O)O[C@@H]2C1O` (stereo not given in full), for which the “activity change, negative = inhibition” value is 3.42%.

In the case of `CCSC(=N)N`, the “activity change, negative = inhibition” value was 1.38%.

With `Cc1cc2c(cc1Cl)N(C(=O)Nc1ccnc3ccccc13)CC2`, the “activity change, negative = inhibition” value is -19.1%.

As for `O=C1C2C=CC=CC2=NC(=S)N1CCN1CCC(=C(c2ccc(F)cc2)c2ccc(F)cc2)CC1` (stereo not given), the “activity change, negative = inhibition” value was -12.1%.

As for `O=C(O)c1cccnc1C(=O)O`, the Potency was 16.5 µM (active).

`CSC(=N)N`: the “activity change, negative = inhibition” value is 4.81%.

As for `O=c1onc2n1-c1cc(Br)ccc1OC2`, the “activity change, negative = inhibition” value is 3.76%.

For the compound `CC(=O)NNC(=O)N1Cc2ccccc2Oc2ccc(Cl)cc21`, the “activity change, negative = inhibition” value is -1.37%.

For `CN1CC(O)C(O)C(O)C1CO` (stereo not given), the “activity change, negative = inhibition” value was 0.222%.

In the case of `N[C@@H](CCC(=O)N[C@H](CSN=O)C(=O)NCC(=O)O)C(=O)O`, the “activity change, negative = inhibition” value is 1.07%.

For `CC(=O)[C@H]1CCC2C3CC=C4C[C@@H](OS(=O)(=O)O)CC[C@]4(C)C3CC[C@@]21C` (stereo not given in full), the “activity change, negative = inhibition” value was 2.6%.

For `NS(=O)(=O)c1cccc2c1c([N+](=O)[O-])cc1nc(O)c(O)nc12`, the “activity change, negative = inhibition” value is 0.169%.

Regarding `NC(=O)CNCCC(c1ccccc1)c1ccccc1`, the “activity change, negative = inhibition” value was 1.8%.

As to `CCCCCCCCCC[Si](C)(C)CCC(=O)NC(Cc1ccc(C)cc1)c1ccccc1` (stereo not given), the “activity change, negative = inhibition” value is 3.6%.

For the compound `Cn1c(=O)c2[nH]c(-c3ccc(S(=O)(=O)O)cc3)nc2n(C)c1=O`, the “activity change, negative = inhibition” value is -6.97%.

With `COC(=O)C(N)Cc1ccc(Cl)cc1` (stereo not given), the “activity change, negative = inhibition” value was -0.089%.

As to `NCC(O)(CS(=O)(=O)O)c1ccc(Cl)cc1` (stereo not given), the “activity change, negative = inhibition” value was -1.99%.

With `CC[C@@H]1Cc2cc(O)ccc2C2=C1c1ccc(O)cc1C[C@H]2CC`, the “activity change, negative = inhibition” value was -29.3%.
